The source of these data is PubChem BioAssay (NCI).

This is part of a sample that, as a whole, favours compounds with a hit. Of some 83,000 tested, about 20% had one in any assay.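 Activity criterion: percent growth below 10, measured after cells in 96-well plates were exposed to a single compound concentration for 48 hours.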 Values without a mark were called inactive. Active and inactive are the calls of the source.

The assay has as its system UO-31 renal. The experiment in a line: NCI-60 one-dose screen, 48 h (100 = growth as untreated, 0 = no growth, -100 = all killed). Particulars: 10 µM unless noted.
As for `CCC(=O)Nc1ccc(-c2nc(-c3cccc(O)c3)c(-c3ccnc(Br)c3)[nH]2)cc1`, the growth was 69.7%.

Regarding `NC(=O)c1c(NC(=O)c2cccc(OC(F)(F)F)c2)sc2c1CCC(=O)C2`, the growth was 30.1%.

With `COc1cc(C2=NN(C(C)=O)C(c3ccc(N4CCOCC4)cc3)C2)cc(OC)c1OC` (centres undefined), the growth was 84%.

Take `CCC(=O)Nc1cc(Nc2cc(NC3CC3)n3ncc(C#N)c3n2)ccc1C`: the growth is 19.7%.

Turning to `O=C(CSc1ccc(-c2nc3ccccc3[nH]2)cn1)N1CCN(c2ccccc2F)CC1`, the growth is 70.9%.

For `NCCN1CCN(c2nc(-c3ccccc3)nc3nc(-c4ccccc4)oc23)CC1`, the growth is -89.2% (active).

Turning to `CCN(CC)Cc1c(-c2cccc(OC(F)(F)F)c2)[nH]c2ccc(N3CCCC3)cc2c1=O`, the growth is 77.7%.

Consider `C#C[C@]1(O)CC[C@H]2[C@@H]3CC=C4c5sc(-c6ccc(OC)cc6)nc5CC[C@]4(C)[C@H]3CC[C@@]21C`, for which the growth was 18.9%.

`C#C[C@]1(O)CC[C@H]2[C@@H]3CC=C4c5sc(Nc6cc(OC)ccc6OC)nc5CC[C@]4(C)[C@H]3CC[C@@]21C`: the growth was 12.8%.

For the compound `O=C(Nc1cccc(-c2nc(-c3ccc(NC(=O)c4cccnc4)cc3Cl)no2)c1)Nc1ccc(NC(=O)C2CC2)c(C(F)(F)F)c1`, the growth is 17.8%.

`O=C(Nc1ccc(-c2nc(-c3cccc(O)c3)c(-c3ccnc(Br)c3)[nH]2)cc1)c1ccccc1`: the growth is 1.13% (active).

Regarding `COc1ccccc1N1CCN(C2=NN=C(c3cccc(Cl)c3)c3ccccc3C2)CC1`, the growth was 24%.

Turning to `O=C(NNc1nc2cc(F)c(F)cc2n2cccc12)c1ncccn1`, the growth was 17.7%.

In the case of `O=C(CN1C(=O)CSC1=O)Nc1ccc(C(=O)/C=C/c2cc3ccccc3nc2Cl)cc1`, the growth is 59.5%.

For `O=C(C[n+]1ccnc2ccccc21)c1ccc(O)c(O)c1`, the growth is 40.3%.

For `Cn1ccnc1C(=O)/C=C/c1ccc(C(=O)Nc2ccc(NC(=O)CCNC(=O)c3csc(Br)n3)cc2)cc1`, the growth was 46.6%.

Consider `COc1ccc(Oc2ccc(C3CC(c4cc(OC)c(OC)c(OC)c4)=NN3C(C)=O)cc2)cc1` (centres undefined), for which the growth is 10.1%.

Consider `O=C1/C(=C/c2ccccc2[N+](=O)[O-])Oc2ccc(O)cc21`, for which the growth was 21.4%.

For `O=c1c2ccccc2nc(COc2ccccc2)n1/N=C/C=C/c1ccccc1`, the growth was 89.8%.

Take `C#C[C@]1(O)CC[C@H]2[C@@H]3CC=C4c5sc(C6CC6)nc5CC[C@]4(C)[C@H]3CC[C@@]21C`: the growth was 68.8%.

Take `Cc1ccc(S(=O)(=O)N/N=C/c2cn(-c3ccc(F)cc3)nc2-c2ccc(S(C)(=O)=O)cc2)cc1`: the growth was 89.8%.

As for `C#C[C@]1(O)CC[C@H]2[C@@H]3CC=C4c5sc(-c6ccccn6)nc5CC[C@]4(C)[C@H]3CC[C@@]21C`, the growth was 35.8%.

In the case of `CCOC(=O)c1c(NC(=O)c2cccc(C(F)(F)F)c2)sc2c(CN3CCN(C)CC3)c(O)ccc12`, the growth was -95% (active).

Take `CCOC(=O)Nc1ccc(-c2nc(-c3cccc(O)c3)c(-c3ccnc(Br)c3)[nH]2)cc1`: the growth is 31.3%.

Turning to `COc1ccc(NS(=O)(=O)c2ccc(-c3cnc(C4CC4)o3)cc2)cc1Cl`, the growth was 51.8%.

Take `O=S(=O)(Nc1ccc(I)c(Cl)c1)c1ccc(-c2cnc(C3CC3)o2)cc1`: the growth was 51.7%.

As to `O=S(=O)(Nc1ccc2c(c1)OC(F)(F)O2)c1ccc(-c2cnc(C3CC3)o2)cc1`, the growth was 56.7%.

As for `O=C(CN1CCN(c2cc(=O)n(-c3ccccc3)c3ccccc23)CC1)Nc1ccc([N+](=O)[O-])cc1`, the growth is 62%.

Turning to `CN(c1ccc(Cl)cc1)S(=O)(=O)c1ccc(-c2cnc(C3CC3)o2)cc1`, the growth was 47.3%.

For the compound `O=C(/C=C/c1cn(-c2ccccc2)nc1-c1ccc(Cl)cc1)c1cc2ccccc2oc1=O`, the growth was 39.8%.

For `O=C1C[C@@H](c2ccccc2)Oc2c(Cc3ccccc3O)c(O)c(Cc3cc(Cc4cc(Cc5ccccc5O)ccc4O)ccc3O)c(O)c21`, the growth is 66.6%.

`CCC(CC)N1C(=O)/C(=c2\sc3n(c2=O)C2C(NN=3)N(CC)C(=O)N2CC)c2ccccc21` (centres undefined): the growth is 39.8%.

`COC(=O)Nc1ccc(-c2nc(-c3cccc(O)c3)c(-c3ccnc(Br)c3)[nH]2)cc1`: the growth is 42.9%.

In the case of `CC(=O)Nc1ccc(NC(=O)Nc2cccc(-c3nc(-c4ccc(NC(=O)c5cccs5)cc4Cl)no3)c2)cc1C(F)(F)F`, the growth was 14.4%.
